Broadly, the AC50 is the midpoint of the concentration-response curve, whichever way the signal moves.

Each structure is given as a SMILES string. Values joined by “and” are separate entries in the source; they are usually repeats but may differ in a detail not shown here. Equal values may be shown once. Records with an inconclusive call do not appear. The source holds several records for some structures; these can differ, active in one and inactive in another. Active and inactive are the calls of the source. How the source made its calls, unless noted: active means hit-call score of the fitted dose curve at least 0.9, where 1 is the maximum; inactive means score below 0.9.

The target of assay [1] is Bile acid receptor (Homo sapiens) (UniProt Q96RI1). The assay can be described thus: OT_FXR_FXRSRC1_0480: Odyssey Thera (OT) 8-hour HEK293T Protein-Complementation Assay for Farnesoid X receptor/SRC-1 Co-activator (AID 2283383; active means hit-call score of the fitted dose curve at least 0.9, where 1 is the maximum). The essentials: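 PCA, HEK293T, 8 h compound exposure; FXR–SRC-1 binding reconstitutes split reporter; fluorescence intensity; positive-direction fit vs DMSO.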

Assay [2] has the same target. The assay can be described thus: OT_FXR_FXRSRC1_1440: Odyssey Thera (OT) 24-hour HEK293T Protein-Complementation Assay for Farnesoid X receptor/SRC-1 Co-activator (AID 2283384; active means hit-call score of the fitted dose curve at least 0.9, where 1 is the maximum). In a few lines: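 Measures ligand-driven FXR–SRC-1 co-activator recruitment in HEK293T via fragment complementation, fluorescence intensity at 24 h. DMSO served as negative control and baseline for gain-of-signal fitting.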

Assay [3] has as its target Retinoic acid receptor RXR-alpha (Homo sapiens) (UniProt P19793). Kind of assay: OT_NURR1_NURR1RXRa_0480: Odyssey Thera (OT) 8-hour HEK293T Protein Complementation Assay for Nurr1/retinoid X receptor (RXR) (AID 2283385; active means hit-call score of the fitted dose curve at least 0.9, where 1 is the maximum). In a few lines: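 Interaction of bait and prey reconstitutes a functional reporter, whose fluorescence was measured in HEK293T cells dosed with compound for 8 hours. Signal gain relative to DMSO defined the single endpoint.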

The target of assay [4] is Peroxisome proliferator-activated receptor gamma (Homo sapiens) (UniProt P37231). The assay can be described thus: OT_PPARg_PPARgSRC1_0480: Odyssey Thera (OT) 8-hour Protein-Complementation Assay for Peroxisome Proliferator-activated Receptor Gamma / SRC-1 Co-activator (AID 2283387; active means hit-call score of the fitted dose curve at least 0.9, where 1 is the maximum). The essentials: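 Read-out: 488 nm N/C fluorescence ratio from complemented Venus YFP fragments, ≥350 cells per image, gain-of-signal fitted against DMSO baseline. Fusions of PPARg/SRC-1 with IFP1/IFP2 expressed transiently in HEK293T; compounds applied 8 h.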

For assay [5] the target is unchanged. Kind of assay: OT_PPARg_PPARgSRC1_1440: Odyssey Thera (OT) 24-hour Protein-Complementation Assay for Peroxisome Proliferator-activated Receptor Gamma/ SRC-1 Co-activator (AID 2283388; active means hit-call score of the fitted dose curve at least 0.9, where 1 is the maximum). In a few lines: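 HEK293T transiently transfected with PPARg/SRC-1 split-Venus YFP fusions 48 h before dosing, then treated 24 h at 37C. Fixed cells imaged; nuclear/cytoplasmic 488 nm fluorescence ratio, gain of signal versus DMSO.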

Read-out in assay [6]: Tumor necrosis factor receptor superfamily member 6 (Homo sapiens) (UniProt P25445)
The assay can be described thus: LTEA_HepaRG_FAS: Life Technologies and Expression Analysis (LTEA) Assay for Fas cell surface death receptor (FAS) using HepaRG (AID 2283447). The following applies: mRNA level, 48 h; actives raise or lower the signal. The essentials: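 Differentiated HepaRG cells in serum-free induction medium were exposed 48 h to 8 half-log concentrations up to 100 uM in 0.5% DMSO, in duplicate. FAS mRNA was measured by qRT-PCR normalised to ACTB, GAPDH and POLR2A; bidirectional fit versus DMSO.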

Read-out in assay [7]: Fatty acid synthase (Homo sapiens) (UniProt P49327)
Kind of assay: LTEA_HepaRG_FASN: Life Technologies and Expression Analysis (LTEA) Assay for Fatty Acid Synthase (FASN) using HepaRG (AID 2283448).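 On AC50: differentiated human HepaRG liver cells in serum-free induction medium.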 To be noted: mRNA level, 48 h; actives raise or lower the signal. The essentials: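 Cells were plated, cultured 48 h, switched to serum-free induction medium, then dosed in duplicate (max 100 uM, half-log dilutions, 0.5% DMSO) for 48 h. RNA was then isolated and FASN quantified by qRT-PCR.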

Read-out in assay [8]: Cyclin D2 (CCND2), CCND2 (gene 894)
The assay can be described thus: LTEA_HepaRG_CCND2: Life Technologies and Expression Analysis (LTEA) Assay for Cyclin D2 (CCND2) using HepaRG (AID 2283449).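 Further: CCND2 transcript measured by TaqMan qRT-PCR and normalised to three housekeeping genes.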 The following applies: mRNA level, 48 h; actives raise or lower the signal. The essentials: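 HepaRG, 48 h dosing, 8-pt half-log curve from 100 uM, 0.5% DMSO; duplicate wells. Readout: CCND2 transcript by microfluidic qRT-PCR, housekeeping-normalised; bidirectional fit vs DMSO baseline.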

Read-out in assay [9]: Cyclin Dependent Kinase Inhibitor 1A (CDKN1A), CDKN1A (gene 1026)
Kind of assay: LTEA_HepaRG_CDKN1A: Life Technologies and Expression Analysis (LTEA) Assay for Cyclin Dependent Kinase Inhibitor 1A (CDKN1A) using HepaRG (AID 2283450). The following applies: mRNA level, 48 h; actives raise or lower the signal. The essentials:
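Differentiated HepaRG cells in serum-free induction medium, exposed 48 h in duplicate to eight half-log concentrations up to 100 uM in 0.5% DMSO. mRNA measured by TaqMan qRT-PCR, normalized to ACTB, GAPDH, POLR2A; bidirectional fit versus DMSO.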

The target of assay [10] is Retinoic acid receptor RXR-alpha (Homo sapiens) (UniProt P19793). The assay can be described thus: OT_NURR1_NURR1RXRa_1440: Odyssey Thera (OT) 24-hour HEK293T Protein Complementation Assay for Nurr1/retinoid X receptor (RXR) (AID 2283386; active means hit-call score of the fitted dose curve at least 0.9, where 1 is the maximum). The essentials:
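Steps: fragment-tagged Nurr1 and RXRα expressed in HEK293T; compounds added; after 24 h, complemented reporter quantified by fluorescence intensity; signal increase over DMSO fitted as the single endpoint.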

A short description of assay [11]: CEETOX_H295R_11DCORT: CeeTox H295R High-throughput Steroidogenesis Assay for 11-Deoxycortisol (11DCORT) (AID 2283432). The following applies: actives raise or lower the signal. In a few lines:
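H295R cells; 10 uM forskolin prestim 48 h; compound in 0.1% DMSO 48 h; media extracted with MTBE; 11-deoxycortisol by LC-MS/MS, 7-point standard curve; gain/loss vs DMSO baseline; viability by MTT in same wells.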

Assay [12] in a line: CEETOX_H295R_OHPREG: CeeTox H295R High-throughput Steroidogenesis Assay for OH-Pregnenolone (OHPREG) (AID 2283434). The following applies: actives raise or lower the signal. In a few lines:
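H295R, 10 uM forskolin pre-stim 48 h; test chemical 48 h, 0.1% DMSO final. MTBE extraction, reverse-phase C18 HPLC-ESI+ MS/MS of medium. Gain/loss vs DMSO; viability by MTT in same wells.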

Assay [13] can be described thus: CEETOX_H295R_OHPROG: CeeTox H295R High-throughput Steroidogenesis Assay for OH-Progesterone (OHPROG) (AID 2283435).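 On AC50: human adrenal H295R cells primed 48 h with 10 µM forskolin; 17alpha-hydroxyprogesterone secreted into medium measured by HPLC-MS/MS.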 The following applies: actives raise or lower the signal. The essentials:
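Steps: seed H295R cells and adhere overnight; stimulate with 10 uM forskolin for 48 h; replace with chemical-containing medium (0.1% DMSO) for 48 h; extract medium with MTBE; quantify 17alpha-hydroxyprogesterone by reverse-phase C18 HPLC-MS/MS against a 7-point curve.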

A short description of assay [14]: CEETOX_H295R_CORTIC: CeeTox H295R High-throughput Steroidogenesis Assay for Corticosterone (CORTIC) (AID 2283437).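 Further: corticosterone secreted into medium quantified by mass spectrometry.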 The following applies: actives raise or lower the signal. The essentials:
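48 h forskolin (10 uM) prestim, then 48 h chemical exposure, final DMSO 0.1%. Readout: corticosterone in medium by LC-MS/MS after MTBE extraction. Gain/loss fit vs DMSO; MTT viability in same wells.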

The nature of assay [15]: CEETOX_H295R_CORTISOL: CeeTox H295R High-throughput Steroidogenesis Assay for Cortisol (AID 2283438). The following applies: actives raise or lower the signal. In a few lines: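 Cortisol synthesis by H295R cells is measured 48 h after chemical dosing, following a 48 h stimulation with 10 uM forskolin. Hormone is extracted and quantified by HPLC-MS/MS, and activity is fitted bidirectionally against the DMSO control.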

The nature of assay [16]: CEETOX_H295R_DOC: CeeTox H295R High-throughput Steroidogenesis Assay for DOC (AID 2283439). To be noted: actives raise or lower the signal. In a few lines:
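Steps: seed H295R, adhere overnight; 10 uM forskolin 48 h; replace with chemical medium (0.1% DMSO) 48 h; collect medium, MTBE extraction, HPLC-MS/MS for DOC. Viability then checked by MTT; cytotoxic chemicals diluted until viability ≥70%.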

Assay [17] in a line: CEETOX_H295R_ESTRADIOL: CeeTox H295R High-throughput Steroidogenesis Assay for Estradiol (AID 2283440).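 Further: estradiol secreted into medium quantified by LC-MS/MS after dansyl derivatisation.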 The following applies: actives raise or lower the signal. The essentials:
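H295R cells pre-stimulated 48 h with 10 uM forskolin, then exposed 48 h to chemical in 0.1% DMSO. Medium estradiol quantified by MTBE extraction, dansyl derivatisation and HPLC-MS/MS; bidirectional fit versus DMSO; MTT viability required >/=70%.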

The nature of assay [18]: CEETOX_H295R_ESTRONE: CeeTox H295R High-throughput Steroidogenesis Assay for Estrone (AID 2283441).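 On AC50: human adrenal H295R cells prestimulated with forskolin for two days.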 The following applies: actives raise or lower the signal. The essentials:
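Estrone secreted into medium quantified by LC-MS/MS after dansyl chloride derivatization, following 48 h chemical exposure (0.1% DMSO final) of forskolin-prestimulated (10 uM, 48 h) H295R cells; gain or loss fitted against DMSO; MTT viability in same wells.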

Assay [19] in a line: CEETOX_H295R_PROG: CeeTox H295R High-throughput Steroidogenesis Assay for Progesterone (PROG) (AID 2283442).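 On AC50: human H295R adrenal cells primed with 10 µM forskolin before dosing.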 The following applies: actives raise or lower the signal. In a few lines:
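H295R adrenal cells prestimulated 48 h with 10 uM forskolin, then exposed 48 h to test chemical in 0.1% DMSO. Progesterone in medium quantified by HPLC-MS/MS after MTBE extraction; viability checked by MTT in same wells.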

Peroxisome proliferator-activated receptor gamma (Homo sapiens), sequence (P37231 whole entry, looked up, the tested form may be a part): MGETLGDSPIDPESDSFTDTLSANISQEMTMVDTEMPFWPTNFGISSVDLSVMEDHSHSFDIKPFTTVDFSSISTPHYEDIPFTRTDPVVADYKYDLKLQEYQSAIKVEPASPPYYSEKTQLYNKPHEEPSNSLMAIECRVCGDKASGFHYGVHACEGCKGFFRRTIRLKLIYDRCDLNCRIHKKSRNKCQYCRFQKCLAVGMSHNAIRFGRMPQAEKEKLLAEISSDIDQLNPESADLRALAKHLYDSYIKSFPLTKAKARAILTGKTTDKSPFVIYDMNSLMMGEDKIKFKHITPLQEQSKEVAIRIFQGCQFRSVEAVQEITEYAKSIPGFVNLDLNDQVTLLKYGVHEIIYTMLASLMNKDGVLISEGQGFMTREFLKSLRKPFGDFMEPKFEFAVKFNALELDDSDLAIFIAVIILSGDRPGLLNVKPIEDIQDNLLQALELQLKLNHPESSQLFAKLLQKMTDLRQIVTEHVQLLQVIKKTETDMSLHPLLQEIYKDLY
Bile acid receptor (Homo sapiens), sequence (Q96RI1 whole entry, looked up): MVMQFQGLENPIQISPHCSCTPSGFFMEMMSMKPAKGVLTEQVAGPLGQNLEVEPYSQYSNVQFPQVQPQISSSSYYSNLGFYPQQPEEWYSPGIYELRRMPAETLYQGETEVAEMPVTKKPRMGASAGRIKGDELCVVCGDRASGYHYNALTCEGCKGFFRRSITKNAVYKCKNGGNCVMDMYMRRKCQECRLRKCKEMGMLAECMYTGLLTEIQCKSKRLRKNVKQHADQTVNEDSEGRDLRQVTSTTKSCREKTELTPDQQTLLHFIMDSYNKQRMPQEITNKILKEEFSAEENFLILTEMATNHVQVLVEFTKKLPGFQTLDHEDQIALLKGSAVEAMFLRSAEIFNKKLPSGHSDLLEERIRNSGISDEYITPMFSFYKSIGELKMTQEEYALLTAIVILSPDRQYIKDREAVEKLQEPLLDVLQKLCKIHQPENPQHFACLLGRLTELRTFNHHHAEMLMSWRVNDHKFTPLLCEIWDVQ
Retinoic acid receptor RXR-alpha (Homo sapiens), sequence (P19793 whole entry, looked up, the tested form may be a part): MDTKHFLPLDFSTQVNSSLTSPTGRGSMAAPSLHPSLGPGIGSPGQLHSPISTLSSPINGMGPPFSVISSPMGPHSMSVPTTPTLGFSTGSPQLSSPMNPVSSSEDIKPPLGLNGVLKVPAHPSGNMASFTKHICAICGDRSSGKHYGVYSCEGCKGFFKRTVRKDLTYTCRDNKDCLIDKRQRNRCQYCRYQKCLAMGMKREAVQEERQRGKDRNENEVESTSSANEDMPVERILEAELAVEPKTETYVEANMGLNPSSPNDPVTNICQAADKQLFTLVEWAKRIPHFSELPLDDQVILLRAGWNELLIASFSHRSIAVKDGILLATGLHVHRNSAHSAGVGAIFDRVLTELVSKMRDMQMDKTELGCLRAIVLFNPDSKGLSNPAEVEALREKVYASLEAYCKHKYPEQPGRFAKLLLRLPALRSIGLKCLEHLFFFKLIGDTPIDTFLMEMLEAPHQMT
Fatty acid synthase (Homo sapiens), sequence (P49327 whole entry, looked up): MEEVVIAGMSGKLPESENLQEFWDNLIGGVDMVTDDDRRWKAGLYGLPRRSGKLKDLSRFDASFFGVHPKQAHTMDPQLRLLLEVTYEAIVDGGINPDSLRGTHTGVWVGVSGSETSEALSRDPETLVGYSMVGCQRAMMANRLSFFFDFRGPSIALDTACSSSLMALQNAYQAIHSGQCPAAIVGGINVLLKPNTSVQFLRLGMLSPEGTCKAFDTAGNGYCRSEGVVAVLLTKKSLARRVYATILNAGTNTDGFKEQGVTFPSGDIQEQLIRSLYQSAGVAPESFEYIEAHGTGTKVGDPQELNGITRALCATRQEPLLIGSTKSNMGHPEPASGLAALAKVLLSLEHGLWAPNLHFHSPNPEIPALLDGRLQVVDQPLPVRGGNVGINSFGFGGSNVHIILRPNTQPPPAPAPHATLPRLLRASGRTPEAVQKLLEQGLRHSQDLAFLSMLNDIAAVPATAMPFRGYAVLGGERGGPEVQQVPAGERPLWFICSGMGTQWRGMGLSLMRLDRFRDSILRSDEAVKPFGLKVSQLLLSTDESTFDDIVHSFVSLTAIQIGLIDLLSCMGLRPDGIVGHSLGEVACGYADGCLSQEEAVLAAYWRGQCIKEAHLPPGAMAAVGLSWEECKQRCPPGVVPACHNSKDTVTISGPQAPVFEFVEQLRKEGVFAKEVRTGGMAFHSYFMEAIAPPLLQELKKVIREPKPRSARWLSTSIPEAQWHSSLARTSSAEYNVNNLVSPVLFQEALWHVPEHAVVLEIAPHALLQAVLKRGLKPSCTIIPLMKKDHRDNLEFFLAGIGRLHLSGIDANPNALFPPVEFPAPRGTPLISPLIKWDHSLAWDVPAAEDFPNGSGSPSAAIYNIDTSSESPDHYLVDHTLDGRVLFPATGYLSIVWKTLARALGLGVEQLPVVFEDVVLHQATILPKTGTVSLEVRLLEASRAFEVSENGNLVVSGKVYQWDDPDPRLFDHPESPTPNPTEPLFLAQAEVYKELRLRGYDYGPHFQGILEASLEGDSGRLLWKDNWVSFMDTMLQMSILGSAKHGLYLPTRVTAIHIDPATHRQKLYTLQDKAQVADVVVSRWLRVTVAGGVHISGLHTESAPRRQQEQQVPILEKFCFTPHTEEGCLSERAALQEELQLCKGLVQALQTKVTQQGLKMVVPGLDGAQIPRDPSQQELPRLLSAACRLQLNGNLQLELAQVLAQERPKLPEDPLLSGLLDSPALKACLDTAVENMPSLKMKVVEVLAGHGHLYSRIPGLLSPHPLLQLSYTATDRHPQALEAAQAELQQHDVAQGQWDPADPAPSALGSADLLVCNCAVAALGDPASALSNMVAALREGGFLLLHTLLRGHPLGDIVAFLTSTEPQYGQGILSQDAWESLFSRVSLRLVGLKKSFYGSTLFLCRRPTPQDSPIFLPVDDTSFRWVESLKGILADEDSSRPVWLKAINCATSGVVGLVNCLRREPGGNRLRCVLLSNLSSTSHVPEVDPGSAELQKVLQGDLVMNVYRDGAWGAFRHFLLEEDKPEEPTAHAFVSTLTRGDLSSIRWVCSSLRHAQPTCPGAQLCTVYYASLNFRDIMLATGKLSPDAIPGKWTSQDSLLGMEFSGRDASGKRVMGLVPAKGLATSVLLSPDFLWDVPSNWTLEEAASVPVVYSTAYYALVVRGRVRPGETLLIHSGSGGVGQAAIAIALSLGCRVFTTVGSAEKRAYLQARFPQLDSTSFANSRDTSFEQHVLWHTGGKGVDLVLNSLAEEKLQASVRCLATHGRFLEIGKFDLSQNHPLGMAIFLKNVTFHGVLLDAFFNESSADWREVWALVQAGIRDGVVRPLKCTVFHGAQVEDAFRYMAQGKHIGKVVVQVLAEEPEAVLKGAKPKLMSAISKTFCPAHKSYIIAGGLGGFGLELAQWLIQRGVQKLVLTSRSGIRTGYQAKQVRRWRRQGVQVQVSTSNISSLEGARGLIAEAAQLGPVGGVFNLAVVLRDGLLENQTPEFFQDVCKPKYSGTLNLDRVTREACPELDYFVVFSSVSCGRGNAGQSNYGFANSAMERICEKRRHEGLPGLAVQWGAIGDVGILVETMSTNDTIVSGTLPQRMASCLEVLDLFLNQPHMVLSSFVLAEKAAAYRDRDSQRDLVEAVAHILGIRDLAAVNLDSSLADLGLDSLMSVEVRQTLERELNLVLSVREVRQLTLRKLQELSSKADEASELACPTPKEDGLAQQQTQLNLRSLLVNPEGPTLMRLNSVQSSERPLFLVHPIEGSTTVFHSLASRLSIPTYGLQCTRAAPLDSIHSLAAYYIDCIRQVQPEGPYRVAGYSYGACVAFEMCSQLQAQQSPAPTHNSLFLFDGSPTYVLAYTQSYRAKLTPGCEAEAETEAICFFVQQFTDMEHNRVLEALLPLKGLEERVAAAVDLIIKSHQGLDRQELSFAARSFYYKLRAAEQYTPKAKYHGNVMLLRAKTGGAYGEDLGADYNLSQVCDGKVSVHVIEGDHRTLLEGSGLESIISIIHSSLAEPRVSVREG

In the case of `COC(=O)C(C)Oc1ccc(Oc2ccc(Cl)cc2Cl)cc1` (centres undefined), the AC50 in assay [1] is 66.2 µM (active). The compound was classed as inactive in assay [2], in assay [3], in assay [4], in assay [5], in [6] and in assay [7]. Further, the outcome in assay [8] and in assay [9] was inactive.

Turning to `CCOC(=O)C(Cl)Cc1cc(-n2nc(C)n(C(F)F)c2=O)c(F)cc1Cl` (centres undefined), the half-maximal activity concentration (AC50) in assay [1] was 22.4 µM (active); in assay [3], 12.7 µM (active); in [13], 50 µM (active); in [16], 17.2 µM (active). Moreover, the compound was called inactive in [2], in assay [3], in assay [10], in [4], in assay [5] and in assay [11]. The compound was called inactive in [12], in assay [14], in [15], in assay [17], in assay [18] and in assay [19]. The compound was classed as inactive in assay [6], in assay [7] and in assay [9].

For the compound `CC(Oc1ccc(Cl)cc1Cl)C(=O)O` (centres undefined), the outcome in assay [1], in assay [3], in assay [10], in [4], in assay [5] and in [6] was inactive. For the same compound, the call in assay [7], in [8] and in assay [9] was inactive.

Take `O=C(Nc1ccccc1)Nc1ccnc(Cl)c1`: the compound was classed as inactive in assay [2], in [4], in [5], in [6], in assay [7] and in assay [8]. The AC50 in assay [9] is 50 µM (active).

For the compound `Oc1ccccc1-c1ccccc1`, the compound was classed as inactive in [3], in assay [10], in [4], in assay [5], in assay [12] and in [13]. Moreover, the call in assay [17], in assay [18], in assay [19], in [6], in [7] and in assay [8] was inactive. Also, in assay [9], the compound was called inactive. The AC50 was 71.8 µM (active) in assay [13], 32 µM (active) in [17], 50 µM (active) in [18] and 50 µM (active) in [19].

Turning to `CO/C=C(/C(=O)OC)c1ccccc1Oc1cc(Oc2ccccc2C#N)ncn1`, the call in assay [3], in assay [4], in assay [5] and in assay [8] was inactive. Besides, the AC50 in [6] is 78.4 µM (active) and 82.9 µM (active) and 81.6 µM (active); in assay [7] it was 90.5 µM (active) and 91.3 µM (active) and 91 µM (active); in assay [9], 79.5 µM (active) and 78.9 µM (active).

With `CNC(=S)S`, the result in assay [10], in [4], in assay [5], in assay [11], in assay [12] and in assay [13] was inactive. For the same compound, the outcome in [14], in assay [15], in assay [16], in assay [17], in [18] and in assay [19] was inactive. Further, the outcome in assay [6], in assay [7], in assay [8] and in assay [9] was inactive.
